Reference: PubChem BioAssay (EPA / NIEHS)
Records with an inconclusive call do not appear. Calls of active or inactive are those of the source. The calls were made as follows, unless noted: active = hit-call score of the fitted dose curve at least 0.9, where 1 is the maximum; inactive = score below 0.9.

Experiments:
[1] = Tanguay_ZF_120hpf_MUSC: Oregon State University Tanguay Lab 120 Hour Post-fertilization zebrafish Assay for Muscle Malformation (AID 2284401)
How it was run: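 Scored as a binary brightfield endpoint at 120 hpf, fitted versus DMSO. Single dechorionated wild-type (Tropical 5D) zebrafish embryos per well, statically exposed at 28C from 6 hpf onward with final DMSO 0.64%.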

[2] = UKN5_HCS_SBAD2_cell_viability: Viability Assessment in the University of Konstanz (UKN) Leist Lab Neurite Outgrowth Assay in human iPSC-derived immature Dorsal Root Ganglia Neurons (UKN5) (AID 2284056)
How it was run: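 iPSC-derived immature peripheral neurons (SBAD2) seeded on Matrigel with CHIR99021, SU5402 and DAPT, dosed 1 h later for 24 h. Viability from Hoechst H-33342 and calcein-AM live staining, high-content imaging; bidirectional fit versus DMSO.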

[3] = UKN5_HCS_SBAD2_neurite_outgrowth: University of Konstanz (UKN) Leist Lab Neurite Outgrowth Assay in human iPSC-derived immature Dorsal Root Ganglia Neurons (UKN5) (AID 2284070); conditions: actives raise or lower the signal
How it was run: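 Thaw, seed on Matrigel (100.000 cells/cm2), dose 1 h later; at 23 h live-stain with H-33342 and calcein-AM for 60 min; image at 24 h. Neurite area fitted bidirectionally vs DMSO.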

[4] = UKN2_HCS_IMR90_neural_migration: University of Konstanz (UKN) Leist Lab Neural Crest Cell Migration Assay in human induced IMR90 Pluripotent Stem Cells (UKN2) (AID 2284204); conditions: actives raise or lower the signal
How it was run: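 High-content imaging of calcein-AM and Hoechst stained cells quantifies migration into a stopper-defined gap after 24 h compound exposure. Neural crest cells from IMR90 iPSC migrated 24 h in EGF/FGF N2-S medium before dosing; DMSO baseline.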

[5] = IUF_NPC1b_proliferation_BrdU_72hr: Leibniz Research Institute for Environmental Medicine (IUF) 72-hour Neural Progenitor Cell Bromodeoxyuridine (BrdU) Proliferation Assay (NPC1b) (AID 2284207)
How it was run: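 Human fetal cortex-derived (GW 16-19) neural progenitor spheres, 0.25-0.35 mm, one per well in EGF/FGF proliferation medium, exposed to compound for 72 h at 37C, pH 7.2-7.6. BrdU incorporation over the final 16 h read by luminescence ELISA, relative to DMSO.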

[6] = IUF_NPC1a_proliferation_area_72hr: Leibniz Research Institute for Environmental Medicine (IUF) 72-hour Neural Progenitor Cell Proliferation Area Assay (NPC1a) (AID 2284208)
How it was run: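 Measured in 3D suspension: each well held one primary hNPC sphere grown with EGF and FGF at pH 7.2-7.6. Compound stayed on for 72 h, then area was imaged; spheres lacking growth factors defined reduced proliferation.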

[7] = IUF_NPC1_viability_72hr: Viability Assessment at 72 hours in the Leibniz Research Institute for Environmental Medicine (IUF) Neural Progenitor Cell Proliferation Assay (NPC1) (AID 2284209)
How it was run: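 Spheres of primary human neural progenitors were plated singly in proliferation medium and treated for 72 h. Mitochondrial reduction of resazurin was then measured by fluorescence and analysed against DMSO controls.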

[8] = UKN2_HCS_IMR90_cell_viability: Viability Assessment in the University of Konstanz (UKN) Leist Lab Neural Crest Cell Migration Assay in human induced IMR90 Pluripotent Stem Cells (UKN2) (AID 2284233);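 also: cells exposed to compound for 24 h after a 24 h migration phase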
How it was run: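 After calcein-AM/Hoechst staining, viability is quantified by high-content fluorescence imaging, relative to DMSO, in iPSC (IMR90)-derived neural crest cells. Exposure lasts 24 h, starting after a 24 h migration period on PLO/laminin/fibronectin coating.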

[9] = IUF_NPC2c_oligodendrocyte_migration_120hr: Leibniz Research Institute for Environmental Medicine (IUF) 120-hour Neural Progenitor Cell Migration Assay for Oligodendrocyte Migration (NPC2c) (AID 2284297);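 also: O4-positive oligodendrocyte migration distance divided by radial glia migration distance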
How it was run: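 Using fetal brain neural progenitor spheres differentiating in N2 medium at 37C, compounds were present for 120 h. Oligodendrocyte migration distance, normalized to radial glia migration, was measured from imaged O4 staining.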

[10] = IUF_NPC2a_radial_glia_migration_120hr: Leibniz Research Institute for Environmental Medicine (IUF) 120-hour Neural Progenitor Cell Migration Assay for Radial Glia Migration (NPC2a) (AID 2284298)
How it was run: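 Exposure of 0.3 mm primary hNPC spheres runs day 0 to 120 h with a half-volume medium change at day 3. Fixed cells get Hoechst staining; high-content analysis of nuclear positions yields radial glia migration distance per well, compared against DMSO controls.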

[11] = IUF_NPC2a_radial_glia_migration_72hr: Leibniz Research Institute for Environmental Medicine (IUF) 72-hour Neural Progenitor Cell Migration Assay for Radial Glia Migration (NPC2a) (AID 2284299)
How it was run: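 Single 0.3 mm neurospheres were plated per well in N2 differentiation medium and exposed from the start of differentiation. After 72 hours, brightfield images were taken and radial glia migration from the sphere core edge was measured manually in four directions, averaged per well.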

[12] = IUF_NPC2b_neuronal_migration_120hr: Leibniz Research Institute for Environmental Medicine (IUF) 120-hour Neural Progenitor Cell Migration Assay for Neuron Migration (NPC2b) (AID 2284300)
How it was run: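 Fetal human NPC spheres migrate on PDL/laminin during 120 h compound treatment; neuronal migration distance, glia-normalized, scored versus DMSO control.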

[13] = IUF_NPC3_neuronal_differentiation_120hr: Leibniz Research Institute for Environmental Medicine (IUF) 120-hour Neuronal Differentiation Assay (NPC3) (AID 2284301)
How it was run: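 Value is percent TUBB3-positive neurons among Hoechst-stained nuclei in the migration area, scored by trained CNN after 120 h differentiation. Primary hNPC spheres on poly-D-lysine/laminin, N2 medium, continuous dosing from day 0, half-refeed day 3; DMSO reference.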

[14] = IUF_NPC4_neurite_length_120hr: Leibniz Research Institute for Environmental Medicine (IUF) 120-hour Neuronal Morphology Assay for Neurite Length (NPC4) (AID 2284302)
How it was run: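 Neurite length, the mean in um across TUBB3-stained neurons, is derived by skeletonization of high-content images after 120 h differentiation. Compound exposure, 7 concentrations plus solvent control, ran from plating of hNPC spheres on poly-D-lysine/laminin, with medium half-replaced on day 3.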

[15] = IUF_NPC5_oligodendrocyte_differentiation_120hr: Leibniz Research Institute for Environmental Medicine (IUF) 120-hour Oligodendrocyte Differentiation Assay (NPC5) (AID 2284304; active = hit-call score of the fitted dose curve at least 0.9, where 1 is the maximum;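 also: primary human fetal neural progenitor spheres plated to migrate and differentiate; share of O4-positive cells among Hoechst nuclei found by CNN image analysis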)
How it was run: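 After plating on poly-D-lysine/laminin, fetal-derived hNPC spheres differentiated for 120 h at 37C in compound-containing N2 medium, refreshed by half on day 3. O4 immunostaining over Hoechst nuclei in the migration zone gave oligodendrocyte percentage relative to DMSO.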

[16] = IUF_NPC4_neurite_area_120hr: Leibniz Research Institute for Environmental Medicine (IUF) 120-hour Neuronal Morphology Assay for Neurite Area (NPC4) (AID 2284305; active = hit-call score of the fitted dose curve at least 0.9, where 1 is the maximum)
How it was run: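 Neurite area (pixels, nuclei excluded) of TUBB3-positive neurons from hNPC spheres differentiating 5 days under continuous exposure at 37 C, 5% CO2. High-content imaging; loss of signal versus DMSO control across 7 concentrations.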

[17] = IUF_NPC2-5_cytotoxicity_72hr: Cytotoxicity Assessment at 72 hours in the Leibniz Research Institute for Environmental Medicine (IUF) Neural Progenitor Cell Migration and Differentiation Assay for Cytotoxicity (NPC2-5) (AID 2284306; active = hit-call score of the fitted dose curve at least 0.9, where 1 is the maximum;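 also: LDH release into supernatant measured by resorufin fluorescence marking membrane damage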)
How it was run: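 Membrane-integrity cytotoxicity at 72 h, read as LDH-driven resorufin fluorescence in supernatant. hNPC spheres from fetal cortex differentiate on coated plates in N2 medium, 37C, 5% CO2; seven serial compound concentrations plus solvent control (DMSO ≤0.1%).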

[18] = IUF_NPC2-5_cytotoxicity_120hr: Cytotoxicity Assessment at 120 hours in the Leibniz Research Institute for Environmental Medicine (IUF) Neural Progenitor Cell Migration and Differentiation Assay (NPC2-5) (AID 2284307; active = hit-call score of the fitted dose curve at least 0.9, where 1 is the maximum;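 as to AC50: LDH released into supernatant as membrane damage marker via resorufin fluorescence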)
How it was run: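 Membrane-integrity loss is quantified by LDH in supernatant after five days of exposure of migrating, differentiating human fetal NPC spheres; seven serially diluted concentrations are tested with DMSO kept at or below 0.1%.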

[19] = IUF_NPC2-5_cell_number_120hr: Cell Number Assessment at 120 hours in the Leibniz Research Institute for Environmental Medicine (IUF) Neural Progenitor Cell Migration and Differentiation Assay (NPC2-5) (AID 2284308);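 also: count of Hoechst-stained nuclei in migration zone around plated human neural progenitor spheres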
How it was run: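 Seven-point serial dilutions plus solvent control were applied to plated 0.3 mm hNPC spheres at differentiation start, with medium half-replaced at day 3. Nuclei positive for Hoechst in the migration zone were enumerated at 120 h.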

[20] = IUF_NPC2-5_viability_120hr: Viability Assessment at 120 hours in the Leibniz Research Institute for Environmental Medicine (IUF) Neural Progenitor Cell Migration and Differentiation Assay (NPC2-5) (AID 2284312)
How it was run: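 Alamar blue resorufin fluorescence read after 5 days of differentiation, with compound present from day 0 and replenished at day 3. Primary hNPC spheres on laminin-coated plates, 37C; seven concentrations plus solvent control, fitted against DMSO.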

[21] = IUF_NPC1_cytotoxicity_72hr: Cytotoxicity Assessment at 72 hours in the Leibniz Research Institute for Environmental Medicine (IUF) Neural Progenitor Cell Proliferation Assay (NPC1) (AID 2284332; active = hit-call score of the fitted dose curve at least 0.9, where 1 is the maximum;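 also: rising LDH signal means more cytotoxicity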)
How it was run: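 Membrane-integrity loss is scored from LDH released into the medium, detected as resorufin fluorescence, with activity fitted upward relative to baseline. Test material stays on human fetal-derived progenitor spheres for 72 h.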

Measured: AC50

CN(C(=O)C(F)(F)C(F)(F)C(F)(F)F)[Si](C)(C)C
inactive: [1]

CC1(C)C(C=C(Cl)Cl)[C@H]1C(=O)O[C@H](C#N)c1cccc(Oc2ccccc2)c1 (stereo not given in full)
active: [15] 1000 nM
not listed: [1]
inactive: all other assays above

O=C1N[C@@H]2C(=C[C@H](O)[C@@H](O)[C@H]2O)c2cc3c(c(O)c21)OCO3
active: [2] 30.3 nM | [3] 32.7 nM | [4] 47 nM | [5] 21.6 nM | [6] 23.7 nM | [7] 38.3 nM | [8] 218 nM | [10] 37 nM | [11] 45 nM | [13] 11.1 nM | [14] 14.8 nM | [15] 12.1 nM | [16] 9.33 nM | [18] 13.1 nM | [19] 26.7 nM | [20] 24.2 nM
inactive: [9] | [12] | [17] | [21]

Clc1cc(Cl)c(-c2cc(Cl)c(Cl)c(Cl)c2Cl)cc1Cl
active: [4] 5570 nM | [8] 13300 nM
inactive: [2] | [3]
